Reference: PubChem BioAssay (NCATS)
Records with an inconclusive call do not appear. Active and inactive are the calls of the source. Calls come from the whole dose curve; as a rule, active = well fitted inhibition curve with a large enough effect; inconclusive = small, poorly fitted or top-dose-only effect; inactive = flat fitted curve, though single readings scatter.

Columns and labels:
Assay in all cases: qHTS profiling for inhibitors of Plasmodium falciparum proliferation (AID 504749); note: nearly all actives have a fitted effect of over 60% in size
Settings in all cases: P. falciparum in erythrocytes, SYBR Green DNA, 72 h; series mostly up to 28.7 µM
CP268 = system: CP268
Summary of the method: (§1)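 In a 72 h erythrocytic culture (37 C, humidified, 5% CO2) at 2.5% hematocrit and 0.3% starting parasitemia, compounds were tested; SYBR Green I in detergent lysis buffer stained parasite DNA overnight.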

CP269 = system: CP269
Summary of the method: as §1

CP286 = system: CP286
Summary of the method: as §1

CP291 = system: CP291
Summary of the method: as §1

CP297 = system: CP297
Summary of the method: as §1

CP305 = system: CP305
Summary of the method: as §1

CP315 = system: CP315
Summary of the method: as §1

CP325 = system: CP325
Summary of the method: as §1

CP329 = system: CP329
Summary of the method: as §1

CP335 = system: CP335
Summary of the method: as §1

DFO2036 = system: DFO2036
Summary of the method: as §1

DIV14 = system: DIV14
Summary of the method: as §1

DIV17 = system: DIV17
Summary of the method: as §1

DIV30 = system: DIV30
Summary of the method: as §1

Dd2 = system: Dd2
Summary of the method: as §1

ECU = system: ECU
Summary of the method: as §1

FAB9 = system: FAB9
Summary of the method: as §1

GB4 = system: GB4
Summary of the method: as §1

HB3 = system: HB3
Summary of the method: as §1

ICS = system: ICS
Summary of the method: as §1

Measured: Potency

CCOC(=O)c1cccnc1
inactive: CP268 | CP269 | CP286 | CP291 | CP297 | CP305 | CP315 | CP325 | CP329 | CP335 | DFO2036 | DIV14 | DIV17 | DIV30 | Dd2 | ECU | FAB9 | GB4 | HB3 | ICS

O[C@@H]1CO[C@H]2[C@@H]1OC[C@@H]2O
inactive: CP268 | CP269 | CP286 | CP291 | CP297 | CP305 | CP315 | CP325 | CP329 | CP335 | DFO2036 | DIV14 | DIV17 | DIV30 | Dd2 | ECU | FAB9 | GB4 | HB3 | ICS

NC(N)=NS(=O)(=O)c1ccc(N)cc1
inactive: CP268 | CP269 | CP286 | CP291 | CP297 | CP305 | CP315 | CP325 | CP329 | CP335 | DFO2036 | DIV14 | DIV17 | DIV30 | Dd2 | ECU | FAB9 | GB4 | HB3 | ICS

NC(N)=NCCN1CCCCCCC1
inactive: CP268 | CP269 | CP286 | CP291 | CP297 | CP305 | CP315 | CP325 | CP329 | CP335 | DFO2036 | DIV14 | DIV17 | DIV30 | Dd2 | ECU | FAB9 | GB4 | HB3 | ICS

OCc1ccc(Cl)cc1Cl
inactive: CP268 | CP269 | CP286 | CP291 | CP297 | CP305 | CP315 | CP325 | CP329 | CP335 | DFO2036 | DIV14 | DIV17 | DIV30 | Dd2 | ECU | FAB9 | GB4 | HB3 | ICS

Cc1cccc(Nc2ccccc2C(=O)O)c1C
inactive: CP268 | CP269 | CP286 | CP291 | CP297 | CP305 | CP315 | CP325 | CP329 | CP335 | DFO2036 | DIV14 | DIV17 | DIV30 | Dd2 | ECU | FAB9 | GB4 | HB3 | ICS

CNCc1ccccc1
inactive: CP268 | CP269 | CP286 | CP291 | CP297 | CP305 | CP315 | CP325 | CP329 | CP335 | DFO2036 | DIV14 | DIV17 | DIV30 | Dd2 | ECU | FAB9 | GB4 | HB3 | ICS

Cc1ncc(CO)c(CN)c1O
inactive: CP268 | CP269 | CP286 | CP291 | CP297 | CP305 | CP315 | CP325 | CP329 | CP335 | DFO2036 | DIV14 | DIV17 | DIV30 | Dd2 | ECU | FAB9 | GB4 | HB3 | ICS

CN1CCN(C(=O)C2CCCCC2)CC1
inactive: CP268 | CP269 | CP286 | CP291 | CP297 | CP305 | CP315 | CP325 | CP329 | CP335 | DFO2036 | DIV14 | DIV17 | DIV30 | Dd2 | ECU | FAB9 | GB4 | HB3 | ICS

O=C(O)COC(=O)Cc1ccccc1Nc1c(Cl)cccc1Cl
inactive: CP268 | CP269 | CP286 | CP291 | CP297 | CP305 | CP315 | CP325 | CP329 | CP335 | DFO2036 | DIV14 | DIV17 | DIV30 | Dd2 | ECU | FAB9 | GB4 | HB3 | ICS

CC(O)CCCCn1c(=O)c2c(ncn2C)n(C)c1=O (stereo not given)
inactive: CP268 | CP269 | CP286 | CP291 | CP297 | CP305 | CP315 | CP325 | CP329 | CP335 | DFO2036 | DIV14 | DIV17 | DIV30 | Dd2 | ECU | FAB9 | GB4 | HB3 | ICS

Nc1ccc(S(=O)(=O)c2ccc(N)cc2)cc1
inactive: CP268 | CP269 | CP286 | CP291 | CP297 | CP305 | CP315 | CP325 | CP329 | CP335 | DFO2036 | DIV14 | DIV17 | DIV30 | Dd2 | ECU | FAB9 | GB4 | HB3 | ICS

CCN(CC)S(=O)(=O)c1ccc(C(=O)O)cc1
inactive: CP268 | CP269 | CP286 | CP291 | CP297 | CP305 | CP315 | CP325 | CP329 | CP335 | DFO2036 | DIV14 | DIV17 | DIV30 | Dd2 | ECU | FAB9 | GB4 | HB3 | ICS

CCOC(=O)[C@H](CCc1ccccc1)N[C@@H](C)C(=O)N1CCC[C@H]1C(=O)O
inactive: CP268 | CP269 | CP286 | CP291 | CP297 | CP305 | CP315 | CP325 | CP329 | CP335 | DFO2036 | DIV14 | DIV17 | DIV30 | Dd2 | ECU | FAB9 | GB4 | HB3 | ICS

CC(=O)Nc1ccccc1
inactive: CP268 | CP269 | CP286 | CP291 | CP297 | CP305 | CP315 | CP325 | CP329 | CP335 | DFO2036 | DIV14 | DIV17 | DIV30 | Dd2 | ECU | FAB9 | GB4 | HB3 | ICS
